Records with an inconclusive call do not appear. The source made the active and inactive calls. Unless noted, calls come from the whole dose curve; as a rule, active = well fitted curve in the direction sought with a large enough effect in the repeat runs; inconclusive = weak or mixed curves; inactive = no such curve, though single readings can be large; an effect the other way counts as inactive or inconclusive.

The target of test [1] is Retinoic acid receptor RXR-alpha (Homo sapiens) (UniProt P19793). The test is described as follows: qHTS assay to identify small molecule agonists of the RXR signaling pathway (AID 1159527; calls by dose curve; note: nearly all actives have a fitted effect of over 35% in size). The gist of the method:
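Using 9-cis retinoic acid as the reference agonist, chemicals were tested in HEK 293T cells […] for 16 hr; substrate loading lasted 2 hr at room temperature.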

Test [2] in a line: qHTS assay to identify small molecule agonists of the RXR signaling pathway - cell viability counter screen (AID 1159529). Note: series mostly up to about 77 µM; nearly all actives have a fitted effect of over 50% in size. The gist of the method:
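Compounds dissolved in DMSO were pinned onto HEK 293T cells carrying a beta-lactamase reporter under RXR-alpha control and incubated 16 hr. Cytotoxicity was then quantified by CellTiter-Glo luminescence.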

The nature of test [3]: qHTS assay to identify small molecule antagonists of the retinoid acid receptor (RAR) signaling pathway - cell viability counter screen (AID 1159551). Note: nearly all actives have a fitted effect of over 35% in size. The gist of the method: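 Cells (C3RL4) are plated, incubated overnight, dosed with compound in DMSO, then given retinol at 1 uM final. After 6 h at 37 C, CellTiter-Glo is added and luminescence read following 30 min at room temperature.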
A general note: In qHTS, concentration-response curves come from the screen itself.

Test [4] is described as follows: qHTS assay to identify small molecule antagonists of the retinoic acid receptor (RAR) signaling pathway (AID 1159552; note: nearly all actives have a fitted effect of over 50% in size). The gist of the method: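 Test chemicals and DMSO controls were pin-transferred onto C3RL4 cells a day after seeding; retinol (1 uM final) followed at once. Luminescent reporter output was quantified after 6 hr of co-incubation and 30 min with detection reagent.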

A short description of test [5]: qHTS assay to identify small molecule agonists of the retinoic acid receptor (RAR) signaling pathway (AID 1159553). Note: potency is the fitted concentration of half-maximal effect. In short, it runs like this: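 Seed C3RL4 reporter cells at 1,000 per well and incubate overnight at 37 C. Add compounds in DMSO, incubate 6 hr. Add luciferase reagent, wait 30 min at room temperature, read luminescence.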
The nature of test [6]: qHTS assay to identify small molecule antagonists of the estrogen related receptor (ERR) signaling pathway - cell viability counter screen (AID 1224818). Note: series mostly up to about 46 µM. In short, it runs like this:
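ERR cells, 2,000/well; 6 h settle at 37 C/5% CO2; compound pin transfer (DMSO); 17.5 h at 37 C; CellTiter-Fluor, 30 min, fluorescence read.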

Test [7] can be described thus: qHTS assay to identify small molecule antagonists of the estrogen related receptor (ERR) signaling pathway (AID 1224819;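 note: luminescence from an ERR-driven luciferase reporter measured with One-Glo reagent; series mostly up to about 46 µM; nearly all actives have a fitted effect of over 50% in size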). The gist of the method: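 qHTS in ERR cells, 2,000/well, 1536 format. Cpd (DMSO) added after 6 h settle, 18 h 37 C. One-Glo luminescence, 30 min RT.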
The nature of test [8]: qHTS assay to identify small molecule agonists of the estrogen related receptor (ERR) signaling pathway (AID 1224820). In short, it runs like this:
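Luminescence readout (One-Glo, 30 min RT) from NTP-supplied ERR cell line exposed to compounds for 18 h at 37 C. Cells seeded 2,000 per well and pre-incubated 6 h before pin-tool compound transfer.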

Test [9] deals with estrogen-related receptor alpha (ERRalpha) with PGC-1alpha coactivator, human. The test is described as follows: qHTS assay to identify small molecule antagonists of the estrogen related receptor signaling pathway with the pleiotropic PPARgamma coactivator (PGC) (AID 1224821; calls by dose curve;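 note: series mostly up to about 46 µM; lower luminescence signal means antagonism of PGC/ERR signalling; nearly all actives have a fitted effect of over 50% in size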). In short, it runs like this: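 PGC/ERR reporter cells; 6 h pre-incubation 37 C/5% CO2; pin-tool compound in DMSO, 18 h 37 C; One-Glo added, 30 min RT; luminescence read. qHTS antagonist mode.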

Test [10] is described as follows: qHTS assay to identify small molecule antagonists of the estrogen related receptor signaling pathway with the pleiotropic PPARgamma coactivator (PGC) cell viability counter screen (AID 1224822;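 note: series mostly up to about 46 µM; viability read after 17.5 h compound exposure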). The gist of the method:
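Multiplexed viability counter screen run in PGC/ERR cells treated with compounds for 17.5 h at 37 C; live-cell protease signal measured by CellTiter-Fluor fluorescence.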
% is set by controls: 0 for no effect and ±100 for the full control effect.

Chain of Retinoic acid receptor RXR-alpha (Homo sapiens) (P19793 whole entry, looked up): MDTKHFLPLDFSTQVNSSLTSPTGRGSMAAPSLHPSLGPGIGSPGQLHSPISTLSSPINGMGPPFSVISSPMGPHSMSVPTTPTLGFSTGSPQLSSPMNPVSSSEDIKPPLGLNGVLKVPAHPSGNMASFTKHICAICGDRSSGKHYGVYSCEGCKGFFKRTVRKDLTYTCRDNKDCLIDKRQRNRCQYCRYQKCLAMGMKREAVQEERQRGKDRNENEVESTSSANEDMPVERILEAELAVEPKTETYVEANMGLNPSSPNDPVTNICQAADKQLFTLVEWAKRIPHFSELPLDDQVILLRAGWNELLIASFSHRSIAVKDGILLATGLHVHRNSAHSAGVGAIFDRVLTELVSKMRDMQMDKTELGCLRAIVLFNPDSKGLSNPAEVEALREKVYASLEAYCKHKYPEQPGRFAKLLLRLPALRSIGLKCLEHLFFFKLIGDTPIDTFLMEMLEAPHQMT

Take `CN1CCN(c2c(F)cc3c(=O)c(C(=O)O)cn4c3c2SCC4)CC1`: the Potency result in [1], in test [2], in test [4] and in test [5] was “inactive” in each case. Besides, in test [3], the molecule was classed as inactive.
Consider `OCCN(CCO)c1ccccc1`, for which the Potency entry in [1], in test [2], in test [4] and in [5] was “inactive” in each case. Also, the molecule was called inactive in test [3].
Take `C1CSCCS1`: the Potency entry in [1], in test [2], in [4] and in [5] was “inactive” each time. In addition, in test [3], the molecule was called inactive.
For `CC/C=C\CCOC(=O)CCCCC`, the Potency entry in test [1], in test [2], in [4] and in test [5] was “inactive” each time. Further, the result in [3] was inactive.
`CC(=O)OC1C2(C)CCC(C2)C1(C)C` (centres undefined): the Potency entry in test [1], in [2], in [4] and in [5] was “inactive” each time. Also, the result in [3] was inactive.
Take `OCCN(CCO)CCN(CCO)CCO`: the Potency result in [1], in test [2], in [4] and in test [5] was “inactive” in each case. In test [3], the outcome was inactive.
For `CCCCCCC`, the Potency entry in [1], in test [2], in test [4] and in test [5] was “inactive” each time. In [3], the outcome was inactive.
Turning to `CCCCCCCOC(=O)CCC`, the Potency result in [1], in [2], in test [4] and in [5] was “inactive” each time. In addition, the molecule was classed as inactive in [3].
Regarding `CCOC(=O)c1cc(=O)c2c(OCC(COc3cccc4oc(C(=O)OCC)cc(=O)c34)OC(=O)[C@@H](N)CCCCN)cccc2o1`, the Potency entry in test [1], in test [2], in test [4] and in test [5] was “inactive” each time. Also, in [3], the molecule was classed as inactive.
On to `COC(=O)N[C@H](C(=O)N[C@@H](Cc1ccccc1)[C@@H](O)CN(Cc1ccc(-c2ccccn2)cc1)NC(=O)[C@@H](NC(=O)OC)C(C)(C)C)C(C)(C)C`, for which the Potency entry in test [1], in [2], in test [4] and in test [5] was “inactive” throughout. Also, the outcome in test [3] was inactive.
As for `COc1ccccc1OCC(O)COC(N)=O` (centres undefined), the Potency result in test [1], in [2], in test [4] and in test [5] was “inactive” throughout. Also, the call in test [3] was inactive.
Consider `Cc1ccsc1C(=CCCN1CCC[C@@H](C(=O)O)C1)c1sccc1C`, for which the Potency result in test [1], in [2], in [4] and in test [5] was “inactive” throughout. For the same molecule, the call in test [3] was inactive.
For `CCOC(=O)[C@H](CCc1ccccc1)N[C@@H](C)C(=O)N1Cc2cc(OC)c(OC)cc2C[C@H]1C(=O)O`, the Potency result in test [1], in test [2], in test [4] and in test [5] was “inactive” each time. Also, the call in test [3] was inactive.
For `CC(C)(CO)[C@@H](O)C(=O)NCCC(=O)O`, the Potency entry in test [1], in test [2], in [4] and in [5] was “inactive” each time. In test [3], the result was inactive.
In the case of `NC(=O)Cc1cccc(C(=O)c2ccccc2)c1N`, the Potency result in test [1], in [2], in [4] and in test [5] was “inactive” in each case. Further, the call in test [3] was inactive.
For the molecule `CC1(C)S[C@@H]2[C@H](NC(=O)C(C(=O)O)c3ccccc3)C(=O)N2[C@H]1C(=O)O` (some centres undefined), the Potency result in test [1], in test [2], in test [4] and in [5] was “inactive” in each case. For the same molecule, the molecule was classed as inactive in test [3].
Take `O=C1CCC(C2CCCCC2)CC1`: the Potency entry in test [1], in [2], in test [4] and in test [5] was “inactive” throughout. The outcome in [3] was inactive.
As to `O=c1oc2c(O)c(O)cc3c(=O)oc4c(O)c(O)cc1c4c23`, the activation in test [1] was 11.4% [at 15.8 µM] (inactive). The activity change, negative = cytotoxicity is 8.17% [at 15.8 µM] (inactive) in test [2] and -0.41% [at 19 µM] (inactive) in test [3]. Moreover, the activity, negative = inhibition in test [4] was 3.23% [at 19 µM] (inactive). Also, in [5], the Potency result was “inactive”.
On to `COc1nc(C)nc(NC(=O)NS(=O)(=O)c2ccccc2OCCCl)n1`, for which the Potency result in test [1], in [2], in test [4] and in test [5] was “inactive” each time. The result in test [3] was inactive.
As to `C[C@@H]1CN(c2c(F)c(N)c3c(=O)c(C(=O)O)cn(C4CC4)c3c2F)C[C@H](C)N1`, the activation in test [1] is 12.8% [at 15.8 µM] (inactive). The values for the activity change, negative = cytotoxicity in test [2] and in [3] were 8.39% [at 15.8 µM] (inactive) and 2.38% [at 19 µM] (inactive), respectively. The activity, negative = inhibition in test [4] was 6.27% [at 19 µM] (inactive). The Potency entry in [5] was “inactive”.
Regarding `CCOc1ccc(NS(=O)(=O)c2ccc(N)cc2)nn1`, the Potency result in test [1], in [2], in test [4] and in [5] was “inactive” each time. In [3], the result was inactive.
Regarding `Oc1ccccc1C=NCc1ccccc1`, the Potency entry in test [1], in [2], in test [4] and in test [5] was “inactive” throughout. For the same molecule, the outcome in test [3] was inactive.
`CCCS(=O)c1ccc2nc(NC(=O)OC)[nH]c2c1` (centres undefined): the Potency entry in test [1], in test [2], in test [4] and in [5] was “inactive” throughout. Moreover, the call in test [3] was inactive.
`NCCC(O)(P(=O)(O)O)P(=O)(O)O`: the Potency result in test [1], in test [2], in test [4] and in test [5] was “inactive” in each case. The molecule was classed as inactive in test [3].
For `O=C(C(Cl)Cl)N1CCOC12CCCCC2`, the Potency entry in test [1], in [2], in test [4] and in test [5] was “inactive” each time. Moreover, in test [3], the call was inactive.
For the molecule `Cc1cc(NS(=O)(=O)c2ccc(N)cc2)nc(C)n1`, the Potency result in [1], in [2], in test [4] and in test [5] was “inactive” each time. For the same molecule, the result in test [3] was inactive.
As to `CCN[C@H]1CN(CCCOC)S(=O)(=O)c2sc(S(N)(=O)=O)cc21`, the Potency result in test [1], in [2] and in [5] was “inactive” throughout. In addition, in [3], the molecule was classed as inactive.
For `O=C(O)CN(CCN(CC(=O)O)CC(=O)O)CCN(CC(=O)O)CC(=O)O`, the activation in [1] was 6.5% [at 15.8 µM] (inactive). The activity change, negative = cytotoxicity in test [2] was 2.65% [at 15.8 µM] (inactive); in [3], 4.77% [at 19 µM] (inactive). Moreover, the activity, negative = inhibition in test [4] is -10.7% [at 19 µM] (inactive). Moreover, the Potency result in test [5] is “inactive”. The molecule was called inactive in test [6], in test [7], in [8], in [9] and in test [10].
Turning to `CC(C)C[C@H](NC(=O)OCC1c2ccccc2-c2ccccc21)C(=O)O`, the Potency result in test [1], in test [2] and in [4] was “inactive” each time. Also, in [3], the molecule was called inactive. Further, the Potency in test [5] was 1720 nM (active).
For `CC(=O)N[C@@H](CC(C)C)C(=O)O`, the Potency entry in test [1], in test [2] and in test [5] was “inactive” throughout. Also, the result in test [3] was inactive.
`C=Cc1ccccc1`: the Potency result in test [1], in [2] and in test [5] was “inactive” each time. Further, in [3], the result was inactive.
As to `Cc1cc(S(=O)(=O)O)c(N)cc1Cl`, the Potency entry in [1], in [2] and in test [5] was “inactive” each time. For the same molecule, the call in test [3] was inactive.
Turning to `COc1cc(Cl)ccc1Cl`, the Potency result in test [1], in [2] and in test [5] was “inactive” each time. Also, the call in test [3] was inactive.
For `O=C1CCN(c2ccccc2)N1`, the Potency entry in [1], in [2], in [4] and in test [5] was “inactive” each time. In addition, in test [3], the molecule was classed as inactive.
Turning to `NC(=O)NS(=O)(=O)c1ccc(Cl)cc1`, the Potency result in test [1], in test [2] and in test [5] was “inactive” each time. Further, in test [3], the result was inactive.
Turning to `CN1[C@@H]2CC[C@H]1CC(OC(=O)c1c[nH]c3ccccc13)C2` (some centres undefined), the Potency result in test [1], in test [2], in test [4] and in test [5] was “inactive” in each case. In addition, the result in [3] was inactive.

The record behind these values is PubChem BioAssay (Tox21).
